This is an account of results in PubChem BioAssay (NCATS).

Records with an inconclusive call do not appear. Unmarked numbers belong to inactive results. Activity calls are given as the source filed them. Calls follow the shape of the dose curve; as a rule, active = well fitted inhibition curve with a large enough effect; inconclusive = small, poorly fitted or top-dose-only effect; inactive = no such curve, though single readings can be large or run the other way.
Potency is read from the fitted curve at half-maximal effect.

This assay is described as follows: BET inhibitor-based combinations targeting novel dependencies in MECOM-rearranged (r) AML: SET-2 cell line (AID 2202231). Also: nearly all actives have a fitted effect of over 35% in size.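 As to viability: plate controls were DMSO treated cells for no effect and wells without cells for full effect.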 Particulars: SET-2 AML cells viability, CellTiter-Glo luminescence, 48 h; viability: hits give low values, series mostly up to about 46 µM. The essentials: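 Viability of cells (500 per well) is scored by luminescent CellTiter-Glo at 48 hr post-dosing. Eleven-point titrations are normalized to DMSO and empty controls and reduced to AUC values.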
`CNC(=O)c1c(-c2ccc(F)cc2)oc2cc(N(CCO)S(C)(=O)=O)c(C3CC3)cc12`: the viability was 119%. Still for that read-out and setting: under `CN1C(=O)N[C@@H](Cc2c[nH]c3c(Cl)cccc23)C1=O` stands 110%. For `CC[C@@H]1C(=O)N(C)c2cnc(Nc3ccc(C(=O)NC4CCC(N5CCN(CC6CC6)CC5)CC4)cc3OC)nc2N1C(C)C` (stereo partly drawn), the Potency is 0.148 µM (active). With `C[C@@H]1CN(Cc2ccc(F)cc2)[C@@H](C)CN1C(=O)c1cc2c(C(=O)C(=O)N(C)C)cn(C)c2cc1Cl`, the viability is 94.6%.

For the compound `CN1CCN(c2ccc(OC(F)(F)F)c(Nc3ncc4c(n3)-c3c(c(C(N)=O)nn3CCO)CC4)c2)CC1`, the Potency is 0.186 µM (active). Consider `Cc1ccc2c(c1)C(=O)[C@]1(O)CCN(c3ccccc3)C1=N2`, for which the viability is 110%.

With `NCCOc1cc(C(=O)Nc2cc(OCCN)c3ccccc3n2)nc(C(=O)Nc2cc(OCCN)c3ccccc3n2)c1`, the viability was 78%. Consider `C=CC(=O)Nc1cccc(Sc2nc(Nc3ccc(N4CCN(C)CC4)cc3)ncc2Cl)c1`, for which the Potency is 11.8 µM (active). The same measure, in the same setting: for `CC(C)c1nn(-c2c(Cl)cccc2Cl)c2nc(Cc3ccc(OCCO)cc3)[nH]c(=O)c12` the value was 0.0417 µM (active). `COc1ccc(-c2c(-c3ccc(O)cc3O)n[nH]c2C)cc1`: the viability was 84%.

In the case of `CC(C)[C@H](CO)Nc1nc(Nc2ccc(C(=O)O)c(Cl)c2)c2ncn(C(C)C)c2n1`, the viability was 109%. Turning to `FC(F)(F)c1ccc(/C=C/c2nc(COc3ccc(CCCCn4ccnn4)cc3)co2)cc1`, the Potency is 0.0742 µM (active). The same measure, in the same setting: for `CC(C)n1nc(-c2ccc3oc(N)nc3c2)c2c(N)ncnc21` the value was 0.148 µM (active).
